Assay results as given in the supplement of paper PMC10849652.
Of roughly 7,900 targets only a part is listed; those with a hit were picked by preference. About 0.6% of all pairs of compound and target were hits.

compound: CCN(CCCOc1ccc2c(Nc3cc(CC(=O)Nc4cccc(F)c4)[nH]n3)ncnc2c1)CCOP(=O)(O)O [barasertib]; assay: log2 fold change, soluble protein after heating vs DMSO (PISA); higher = thermal stabilisation; K562 cells, 10 uM, 30 min; active = over 0.2 and 3.5 SD of the protein, either way, in both replicates (recomputed)
Method in brief: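 Values are thermal stability changes relative to control samples and are taken from duplicates. They are stated as log2 fold changes. Before quantification by TMTpro 16plex LC-MS/MS with equalised channel sums, K562 cells at 2×10^6 cells/mL were treated with 10 μM compound for 30 min, heated in aliquots for 3 min across 48°C-58°C, pooled, extracted in PBS with 0.5% NP-40 at 4°C, and centrifuged at 21,000xg for 90 min to give the soluble supernatant.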

Sequence of UniProt P04035 (P04035 whole entry, looked up): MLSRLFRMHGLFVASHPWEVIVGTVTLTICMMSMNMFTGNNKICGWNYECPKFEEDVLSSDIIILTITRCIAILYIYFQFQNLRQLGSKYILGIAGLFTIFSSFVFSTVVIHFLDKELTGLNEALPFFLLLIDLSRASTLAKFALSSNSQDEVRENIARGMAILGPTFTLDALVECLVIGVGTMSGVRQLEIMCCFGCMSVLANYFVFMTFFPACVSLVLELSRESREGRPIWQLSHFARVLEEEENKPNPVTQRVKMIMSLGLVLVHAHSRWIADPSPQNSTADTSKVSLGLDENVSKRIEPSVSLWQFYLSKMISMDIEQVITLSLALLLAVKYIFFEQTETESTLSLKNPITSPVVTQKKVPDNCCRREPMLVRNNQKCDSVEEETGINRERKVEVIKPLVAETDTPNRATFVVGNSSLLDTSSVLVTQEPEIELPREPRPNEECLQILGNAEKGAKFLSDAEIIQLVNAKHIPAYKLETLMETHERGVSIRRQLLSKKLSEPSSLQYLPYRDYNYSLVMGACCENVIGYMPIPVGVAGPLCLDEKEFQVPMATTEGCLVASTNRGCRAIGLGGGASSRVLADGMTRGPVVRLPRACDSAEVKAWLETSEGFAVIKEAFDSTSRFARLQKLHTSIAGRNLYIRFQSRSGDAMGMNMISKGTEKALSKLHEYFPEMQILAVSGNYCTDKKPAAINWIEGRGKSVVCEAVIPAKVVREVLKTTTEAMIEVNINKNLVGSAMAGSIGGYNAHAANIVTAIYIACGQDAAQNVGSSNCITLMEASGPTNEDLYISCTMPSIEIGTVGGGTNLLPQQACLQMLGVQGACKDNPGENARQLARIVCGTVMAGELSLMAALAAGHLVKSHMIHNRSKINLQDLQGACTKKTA
Sequence of UniProt Q9UJY4 (Q9UJY4 whole entry, looked up): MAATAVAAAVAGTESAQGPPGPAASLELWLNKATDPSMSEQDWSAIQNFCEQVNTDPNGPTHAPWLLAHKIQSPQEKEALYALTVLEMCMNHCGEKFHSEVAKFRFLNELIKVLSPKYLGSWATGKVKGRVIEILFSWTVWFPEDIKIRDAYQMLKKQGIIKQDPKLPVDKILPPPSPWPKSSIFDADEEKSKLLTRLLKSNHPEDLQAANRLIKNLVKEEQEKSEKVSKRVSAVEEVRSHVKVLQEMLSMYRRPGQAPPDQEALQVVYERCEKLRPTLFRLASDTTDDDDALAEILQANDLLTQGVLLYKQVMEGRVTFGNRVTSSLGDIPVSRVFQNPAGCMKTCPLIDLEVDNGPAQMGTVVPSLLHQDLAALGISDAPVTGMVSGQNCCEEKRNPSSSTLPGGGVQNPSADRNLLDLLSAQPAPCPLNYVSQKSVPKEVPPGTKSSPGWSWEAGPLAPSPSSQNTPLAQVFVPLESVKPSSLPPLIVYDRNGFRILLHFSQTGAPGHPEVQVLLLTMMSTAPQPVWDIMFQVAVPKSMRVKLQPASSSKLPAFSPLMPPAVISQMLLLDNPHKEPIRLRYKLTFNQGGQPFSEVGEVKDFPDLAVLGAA
Sequence of UniProt Q02790 (Q02790 whole entry, looked up): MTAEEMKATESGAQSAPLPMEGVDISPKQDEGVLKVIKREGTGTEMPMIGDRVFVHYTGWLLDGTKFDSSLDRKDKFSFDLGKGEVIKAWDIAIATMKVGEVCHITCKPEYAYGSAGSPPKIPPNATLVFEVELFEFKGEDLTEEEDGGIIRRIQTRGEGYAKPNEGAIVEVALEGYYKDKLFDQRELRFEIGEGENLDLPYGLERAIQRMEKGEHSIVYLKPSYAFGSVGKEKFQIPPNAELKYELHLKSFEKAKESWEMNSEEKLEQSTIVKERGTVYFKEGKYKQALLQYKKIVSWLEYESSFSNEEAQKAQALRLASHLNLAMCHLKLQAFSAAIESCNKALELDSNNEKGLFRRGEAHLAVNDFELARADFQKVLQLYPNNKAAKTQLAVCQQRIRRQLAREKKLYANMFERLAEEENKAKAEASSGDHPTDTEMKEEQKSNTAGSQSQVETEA
Sequence of UniProt P07910 (P07910 whole entry, looked up): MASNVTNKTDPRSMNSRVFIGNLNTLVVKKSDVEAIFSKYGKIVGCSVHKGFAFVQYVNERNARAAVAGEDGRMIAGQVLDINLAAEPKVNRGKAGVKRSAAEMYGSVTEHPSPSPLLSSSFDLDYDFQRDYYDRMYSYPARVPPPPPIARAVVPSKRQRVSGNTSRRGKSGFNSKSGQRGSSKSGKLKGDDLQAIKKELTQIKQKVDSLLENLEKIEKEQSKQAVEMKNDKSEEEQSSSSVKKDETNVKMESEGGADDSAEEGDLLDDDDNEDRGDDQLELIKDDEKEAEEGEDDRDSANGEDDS
Sequence of UniProt O15228 (O15228 whole entry, looked up): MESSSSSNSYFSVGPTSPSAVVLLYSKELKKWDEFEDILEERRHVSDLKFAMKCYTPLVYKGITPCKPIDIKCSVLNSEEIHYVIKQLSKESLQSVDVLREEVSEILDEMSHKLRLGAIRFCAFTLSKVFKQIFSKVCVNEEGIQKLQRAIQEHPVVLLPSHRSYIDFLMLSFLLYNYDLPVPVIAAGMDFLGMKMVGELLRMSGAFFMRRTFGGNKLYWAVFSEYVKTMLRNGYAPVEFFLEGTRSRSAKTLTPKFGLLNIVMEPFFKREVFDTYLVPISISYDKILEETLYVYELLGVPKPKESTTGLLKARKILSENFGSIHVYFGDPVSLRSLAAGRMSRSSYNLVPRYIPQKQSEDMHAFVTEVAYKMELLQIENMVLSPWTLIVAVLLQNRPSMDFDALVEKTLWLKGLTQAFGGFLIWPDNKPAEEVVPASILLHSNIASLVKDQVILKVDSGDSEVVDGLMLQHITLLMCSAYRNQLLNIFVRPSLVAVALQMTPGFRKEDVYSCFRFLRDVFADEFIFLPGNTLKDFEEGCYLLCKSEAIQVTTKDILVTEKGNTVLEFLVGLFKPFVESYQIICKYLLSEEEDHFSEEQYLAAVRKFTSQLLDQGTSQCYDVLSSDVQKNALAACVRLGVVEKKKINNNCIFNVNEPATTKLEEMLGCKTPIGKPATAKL
Sequence of UniProt P09105 (P09105 whole entry, looked up): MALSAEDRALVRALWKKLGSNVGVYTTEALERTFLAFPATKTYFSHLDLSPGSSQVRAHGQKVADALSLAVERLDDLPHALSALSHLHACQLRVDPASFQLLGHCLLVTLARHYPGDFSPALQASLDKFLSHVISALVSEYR
Sequence of UniProt O00458 (O00458 whole entry, looked up): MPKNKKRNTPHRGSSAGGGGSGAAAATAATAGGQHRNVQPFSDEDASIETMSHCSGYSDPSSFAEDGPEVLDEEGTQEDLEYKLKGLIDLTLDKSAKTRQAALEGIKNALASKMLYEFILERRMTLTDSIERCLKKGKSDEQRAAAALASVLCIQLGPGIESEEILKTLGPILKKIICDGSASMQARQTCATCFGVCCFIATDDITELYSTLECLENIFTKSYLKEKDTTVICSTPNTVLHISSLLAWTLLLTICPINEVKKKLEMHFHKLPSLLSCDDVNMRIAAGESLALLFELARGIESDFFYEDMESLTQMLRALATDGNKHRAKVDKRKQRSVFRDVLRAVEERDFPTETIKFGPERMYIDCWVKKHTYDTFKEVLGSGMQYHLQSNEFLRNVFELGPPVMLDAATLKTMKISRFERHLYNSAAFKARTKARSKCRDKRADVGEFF
Sequence of UniProt Q96JB3 (Q96JB3 whole entry, looked up): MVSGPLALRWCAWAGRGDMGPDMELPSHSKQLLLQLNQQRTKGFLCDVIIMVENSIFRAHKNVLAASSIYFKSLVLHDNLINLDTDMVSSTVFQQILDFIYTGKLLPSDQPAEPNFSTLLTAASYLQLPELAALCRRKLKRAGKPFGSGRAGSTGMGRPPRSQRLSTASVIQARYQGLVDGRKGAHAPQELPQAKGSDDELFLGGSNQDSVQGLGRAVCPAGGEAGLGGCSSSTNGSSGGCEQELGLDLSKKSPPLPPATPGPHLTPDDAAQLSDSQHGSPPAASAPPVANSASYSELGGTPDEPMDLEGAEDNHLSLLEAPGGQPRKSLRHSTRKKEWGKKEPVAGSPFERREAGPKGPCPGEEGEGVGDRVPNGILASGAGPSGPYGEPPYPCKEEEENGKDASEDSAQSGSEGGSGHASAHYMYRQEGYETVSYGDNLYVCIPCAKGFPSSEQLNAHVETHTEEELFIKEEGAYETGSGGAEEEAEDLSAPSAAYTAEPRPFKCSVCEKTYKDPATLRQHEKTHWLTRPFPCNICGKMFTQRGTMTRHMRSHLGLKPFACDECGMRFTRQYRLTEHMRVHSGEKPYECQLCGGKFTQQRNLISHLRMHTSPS
Sequence of UniProt P52657 (P52657 whole entry, looked up): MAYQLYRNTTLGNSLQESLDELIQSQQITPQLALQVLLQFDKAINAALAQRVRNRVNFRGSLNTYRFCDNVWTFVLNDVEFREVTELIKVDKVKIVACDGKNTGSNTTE
Sequence of UniProt P49840 (P49840 whole entry, looked up): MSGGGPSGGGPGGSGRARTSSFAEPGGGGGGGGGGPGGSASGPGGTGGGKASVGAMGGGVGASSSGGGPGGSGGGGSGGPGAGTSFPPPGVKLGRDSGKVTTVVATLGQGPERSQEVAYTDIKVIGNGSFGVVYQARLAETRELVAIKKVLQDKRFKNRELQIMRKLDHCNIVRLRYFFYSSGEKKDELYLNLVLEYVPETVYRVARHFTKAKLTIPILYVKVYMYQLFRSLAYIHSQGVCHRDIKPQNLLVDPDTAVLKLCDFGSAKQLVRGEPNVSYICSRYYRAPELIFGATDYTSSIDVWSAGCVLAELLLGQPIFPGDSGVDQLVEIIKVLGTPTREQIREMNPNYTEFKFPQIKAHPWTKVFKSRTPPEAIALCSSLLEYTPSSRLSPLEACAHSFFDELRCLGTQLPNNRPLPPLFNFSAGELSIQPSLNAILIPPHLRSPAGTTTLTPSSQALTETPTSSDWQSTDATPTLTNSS
Sequence of UniProt P36969 (P36969 whole entry, looked up): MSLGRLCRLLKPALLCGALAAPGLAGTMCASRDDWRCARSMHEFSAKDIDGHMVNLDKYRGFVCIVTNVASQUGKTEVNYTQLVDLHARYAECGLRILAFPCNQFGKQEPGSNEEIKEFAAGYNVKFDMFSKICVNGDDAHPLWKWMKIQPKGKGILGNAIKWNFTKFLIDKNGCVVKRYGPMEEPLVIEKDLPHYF

log2 fold change, inactive:
GNB2 (UniProt P62879) -0.042, GTF2B (UniProt Q00403) 0.044, GTF2E1 (UniProt P29083) 0.166, GPX4 (UniProt P36969) -0.012, HMGB3 (UniProt O15347) -0.008, GAPVD1 isoform 6 (UniProt Q14C86) 0.034, FNTB (UniProt P49356) -0.034, FKBP4 (UniProt Q02790) 0.013, IFRD1 (UniProt O00458) -0.079, IFT80 isoform 3 (UniProt Q9P2H3) -0.004, IFI30 (UniProt P13284) 0.028, GALNT1 (UniProt Q10472) 0.007, FUBP3 (UniProt Q96I24) -0.012, ICMT (UniProt O60725) 0.022, GCC2 (UniProt Q8IWJ2) -0.037, HIC2 (UniProt Q96JB3) -0.033, HRC (UniProt P23327) 0.021, HSD17B12 (UniProt Q53GQ0) -0.04, HMGCR isoform 3 (UniProt P04035) 0.027, GOLPH3 (UniProt Q9H4A6) 0.023, GEMIN5 (UniProt Q8TEQ6) 0.019, FUCA2 (UniProt Q9BTY2) -0.01, HNRNPH1 (UniProt P31943) 0.05, GNPAT (UniProt O15228) 0.044, GOPC (UniProt Q9HD26) -0.116, HPCAL1 (UniProt P37235) 0.019, GTF2A2 (UniProt P52657) 0.007, GSK3A (UniProt P49840) 0.014, HBQ1 (UniProt P09105) 0.038, HOOK3 (UniProt Q86VS8) 0.008, HEXA (UniProt P06865) -0.001, GGA2 (UniProt Q9UJY4) 0.051, HNRNPC isoform 2 (UniProt P07910) -0.095, H2AFX (UniProt P16104) -0.11, HDDC2 (UniProt Q7Z4H3) -0.022
